Hits are enriched below; roughly 21% of the tested compounds scored in any of these assays.
Shiga inhibitor – A qHTS for Small Molecule Inhibitors of Shiga Toxin; Vero cells, Shiga toxin protein synthesis inhibition reporter; inhibition, % at 38.7 µM; 9.2% of 290,000 active; in the data active means inhibition mostly above about 28%, no sharp cut-off; inactive means mostly below about 43%
Pf growth 96h – Primary qHTS for delayed death inhibitors of the malarial parasite plastid, 96 hour incubation. P. falciparum luciferase reporter growth, 96 h. Potency, µM (series often up to 28.7 µM), usual class: inhibitors. 6.9% of 320,000 active
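Luminescence readout: decreased luciferase signal marks inhibited growth of reporter-expressing P. falciparum in infected red cells (2% hematocrit, 0.05% parasitemia final), exposed to compound two generations (96 h, 37 C, 5% CO2).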
NS1 inh – qHTS Assay for Inhibitors of Influenza NS1 Protein Function | 0.4% of 270,000 active | Potency, µM (doses to about 46.1 µM); calls by dose curve; further: actives are rising curves; nearly all actives have a fitted effect of over 50% in size
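A cell-based growth assay was used: compounds that relieve NS1-induced slow growth of budding yeast raise OD600. Assay medium was yeast nitrogen base with ammonium sulphate and -URA supplement, pH 6.0, with 2% galactose.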
Sm TGR block – qHTS Assay for the Inhibitors of Schistosoma Mansoni Peroxiredoxins; Schistosoma mansoni thioredoxin glutathione reductase (TGR), Q962Y6; purified TGR, DTNB reduction, TNB absorbance 405 nm; Potency, µM (top dose mostly 114 µM), hits mostly inhibitors; 3% of 360,000 active; AID 485364, 2010; further: nearly all actives have a fitted effect of over 60% in size
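Kinetic colorimetric format: TGR-catalysed, NADPH-driven DTNB reduction monitored via TNB absorbance. Enzyme dispensed at 20 nM; compound exposure 15 min at room temperature before reaction start.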
Pf growth 48h – Primary qHTS for delayed death inhibitors of the malarial parasite plastid, 48 hour incubation | P. falciparum luciferase growth in erythrocytes, 48 h | Potency, µM (series often up to 28.7 µM), most hits filed as inhibitors | 5.9% of 310,000 active | AID 504832, 2011
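In quantitative HTS format, infected erythrocytes bearing luciferase-reporter parasites were treated for a single generation at 37 C. Luminescence after adding detection reagent served as the growth measure.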
CHX counter – Cycloheximide Counterscreen for Small Molecule Inhibitors of Shiga Toxin | max response, % | AID 2314, 2010 | cell reporter, cycloheximide protein synthesis inhibition counterscreen | 12% of 300,000 active; in the data active means max response mostly above about 13%, no sharp cut-off; inactive means mostly below about 14%; further: read at 38.3 µM for the half of the compounds with a filed dose
Hits are given with their value; n = inactive; u = inconclusive; x = not tested or not shown; [ ] = remark or other dose. Unless noted, the call rests on the fitted dose curve; in most records, active means well fitted curve in the direction sought with a large enough effect; inconclusive means small, poorly fitted or top-dose-only effect, or another doubt; inactive means no such curve, though single readings can be large; an effect the other way counts as inactive or inconclusive.

SMILES	Shiga inhibitor	Pf growth 96h	NS1 inh	Sm TGR block	Pf growth 48h	CHX counter
COc1ccc(-n2c(C)cc(C(=O)CN3C(=O)NC4(CCCc5sccc54)C3=O)c2C)cc1 (stereo unspecified)	n	4.65µM	n	n	u	n
CC1CCN(C(=O)c2cnn(-c3ccc(Cl)cc3)c2C2CCN(C(=O)OC(C)(C)C)CC2)CC1	x	x	x	n	x	x
CC(C)(C)c1ccc(O)c(/C=N\O)c1	53	x	n	n	n	18
COC(=O)c1ccccc1NC(=O)CCCn1nc(C)c2c(C)n(-c3ccccc3)nc2c1=O	n	15µM	n	n	u	n
COc1cc(NC(=O)c2nnn(CC(=O)Nc3ccccc3)c2N)cc(OC)c1	x	x	x	n	x	x
COc1ccc(C2(C)NC(=O)N(CC(=O)Nc3ccc(-c4nc5ccc(C)cc5s4)cc3)C2=O)cc1 (stereo unspecified)	112	n	n	n	n	64
Cc1cccc(-c2noc(CCC(=O)NC3CCCCC3)n2)c1	n	n	n	n	n	n
O=S(=O)(NCc1ccco1)c1ccc(Cl)cc1Cl	n	u	n	44.7µM	n	n
CCOC(=O)CC1C(=O)NCCN1C(=O)NC1CCCCC1 (stereo unspecified)	n	x	n	n	n	n
Cc1ccsc1C(=O)NCCc1c[nH]c2ccccc12	73	n	n	n	n	36
COc1ccc2c(c1)C(=O)N1[C@H]3c4cc(Br)ccc4OC[C@@H]3[C@H](c3ccccc3)[C@]1(C)C(=O)N2	x	12µM	x	n	u	x
Cc1ccc(-n2ncc3c2CCCC3NC(=O)c2ocnc2C)cc1C (stereo unspecified)	n	n	n	n	n	n
COc1ccc(OC)c(C2NC(=O)NC(C)=C2C(=O)OCc2ccccc2)c1 (stereo unspecified)	n	n	n	n	n	n
O=C(Nn1cnc2ccccc2c1=O)c1ccccc1Cl	n	n	n	n	n	17
O=C(COc1ccc(F)cc1)NCc1ccc2c(c1)CCN2C(=O)c1ccc(F)cc1	x	x	x	n	x	x
COc1ccc(C(=O)Nc2ccc(O)cc2C(=O)O)cc1	n	n	n	n	n	n
Cc1ccc(S(=O)(=O)/C(C#N)=C/c2c[nH]c3ccccc23)cc1	n	x	n	n	n	n
Cc1ccc(NC(=O)CSc2nnc(-c3ccco3)c(-c3ccco3)n2)cc1	n	u	n	u	n	n
Cc1ccc(OCCCN2C(=O)C(=O)c3cccc(C)c32)cc1	n	n	n	n	n	n
CCOc1ccc(-c2nnc(SCC(=O)Nc3cc(C)ccc3OC)o2)cc1	x	x	x	11.2µM	x	x
Cc1ccc(Cl)cc1Nc1sc(C(=O)c2ccc(F)cc2)c(N)c1S(C)(=O)=O	x	x	x	n	x	x
Cc1cccc(NC(=S)NNC(=S)NC2CCCCC2)c1C	44	n[5.75 µM]	n	n	n	16
O=C(Cc1cccs1)N/N=C/c1ccco1	n	n	n	n	n	n
Cc1cccc(NC(=O)Cn2c(=O)n(CCC(=O)N3CCc4ccccc4C3)c(=O)c3ccccc32)c1	x	x	x	n	x	x
CN(C)S(=O)(=O)c1ccc2c(c1)C(=NO)c1cc(S(=O)(=O)N(C)C)ccc1-2	n	2.6µM	n	n	n	n
SMILES	Shiga inhibitor	Pf growth 96h	NS1 inh	Sm TGR block	Pf growth 48h	CHX counter
Cc1ccc(CNC(=O)Cn2c(=O)ccc3cc(S(=O)(=O)N4CCC(C)CC4)ccc32)cc1	x	x	x	n	x	x
CCCCNC(=O)CNC(=S)N(CCCN1CCOCC1)Cc1cccs1	n	n	n	n	n	n
O=C(Cn1cc(C(=O)COc2ccccc2)c2ccccc21)NCc1ccco1	52	n	u	40µM	n	25
COc1ccccc1NC(=O)NNC(=O)c1ccc2ccccc2c1	n	n	n	n	u	n
Cc1ccc(Cn2ccsc2=NC(=O)COC(=O)c2ccc(NC(=O)CC#N)cc2)cc1	x	10.4µM	x	n	13.1µM	x
Cc1ccc(SCC(=O)N2CCOCC2)cc1	34.9	x	n	n	n	23.0
Cn1cc(/C=N/NC(=O)c2ccccc2O)c2ccccc21	n	n	n	n	u	24.7
Cn1cc(S(=O)(=O)c2ccc(Cl)cc2)c(=O)c2cc(F)c(N3CCCCCC3)cc21	x	x	x	n	x	x
